Experimental findings from PubChem BioAssay (NCATS) are described below.

Results filed as inconclusive are left out. A structure can be active in one record and inactive in another. Active and inactive are the calls of the source. Unless noted, calls come from the whole dose curve; as a rule, active = well fitted curve in the direction sought with a large enough effect; inconclusive = small, poorly fitted or top-dose-only effect, or another doubt; inactive = no such curve, though single readings can be large; an effect the other way counts as inactive or inconclusive.

Experiment [1] is described as follows: qHTS Assay for Lipid Storage Modulators (AID 1519; calls by dose curve). Particulars: Drosophila S3 cells, BODIPY lipid droplet/cell ratio, laser cytometry, cells loaded with oleic acid; for activity change, negative = inhibition: at 57.5 µM (top of the series). The essentials:
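Cells seeded at 5,000 per well were treated with compounds over a concentration series and loaded with oleic acid (400 uM, as added). Lipid droplet fluorescence (488 nm excitation, 500-530 nm channel) was read by laser-scanning cytometry and normalized to 20 uM Triacsin C.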
A general note: qHTS replaces the single test concentration by a dilution series.

In experiment [2] the target is Lysosomal acid glucosylceramidase (Homo sapiens) (UniProt P04062). In words: Glucocerebrosidase-p2 (AID 348; in the data active = potency below about 10 µM; note: potency is the fitted concentration of half-maximal effect). Particulars: purified GBA, blue fluorogenic substrate, 40 min. The essentials:
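Compounds titrated from 0.6 nM upwards against 0.2 nM enzyme in pH 5.9 citric acid/KH2PO4, taurocholate, tween-20; blue fluorogenic substrate 80 uM, 40 min room temperature, stopped and read Ex 365/Em 440 for AC50.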

Experiment [3] in a line: AP1 Signaling Pathway (AID 357; active = well fitted curve in either direction with a large enough effect, not every such curve was filed as active;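 note: ME-180 reporter cells stimulated with EGF at its EC50 level; % is set by controls: 0 for no effect and ±100 for the full control effect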). Particulars: ME-180 AP-1-bla reporter, EGF-induced, beta-lactamase ratio, 5 h; at 7.69 µM (top of the series) unless noted. The essentials:
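Cells are seeded overnight, exposed to compound titrations and an EC50 level of EGF for 5 hours at 37 °C, then loaded with CCF4 dye for 2.5 hours. Beta-lactamase activity under the AP-1 element is read as a blue/green ratio.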

The target of experiment [4] is Cytochrome P450 1A2 (Homo sapiens) (UniProt P05177). In words: p450-cyp1a2 (AID 410; calls by dose curve; note: potency is the fitted concentration of half-maximal effect). Particulars: recombinant CYP1A2, luciferin-ME demethylation, luminescence; series mostly up to 57 µM. The essentials:
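Human CYP1A2 (20nM) demethylated Luciferin-ME at its Km (100uM) in 100mM KPO4. After 10 min compound preincubation, NADPH regeneration ran the reaction 60 min at room temperature. Luciferin was read by luminescence, normalized to 57 uM furafylline.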

The nature of experiment [5]: NFAT Signaling Pathway (AID 444; active = well fitted curve in either direction with a large enough effect, not every such curve was filed as active;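 note: carbachol stimulus at about its EC50 of 1 µM final; % is set by controls: 0 for no effect and ±100 for the full control effect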). The conditions noted are these: Jurkat NFAT-bla M1, carbachol, beta-lactamase ratio, 5 h; at 7.69 µM (top of the series) unless noted. The essentials:
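Jurkat cells carrying an NFAT-driven β-lactamase reporter and co-transfected muscarinic M1 receptor were treated with compound plus carbachol (1 uM final, an EC50 level) for 5 h at 37 °C. CCF4 loading followed for 1 h at RT; 460/530 nm ratio gave %activity.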

The nature of experiment [6]: Stat Signaling Pathway (AID 446; active = well fitted curve in either direction with a large enough effect, not every such curve was filed as active;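 note: ME-180 cervical cancer cells given 40 pM IL-6 alongside compound; SIE-controlled beta-lactamase reporter measured as 460/530 nm FRET emission ratio; % is set by controls: 0 for no effect and ±100 for the full control effect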). Particulars: ME-180 SIE beta-lactamase reporter, IL-6 stimulated, 5 h; at 7.69 µM (top of the series) unless noted. The essentials: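 ME-180 cells carrying a SIE-driven beta-lactamase reporter are stimulated with 40 pM IL-6 for 5 h at 37C in the presence of compound. The 460/530 nm FRET substrate ratio is read after 2.5 h at RT. Data are normalised to 300 pM IL-6 and to 125 nM JAK inhibitor controls.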

Experiment [7] concerns the target Glucocorticoid receptor (Homo sapiens) (UniProt P04150). In words: GR-GFP Redistribution (AID 450;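 active = compounds whose dose series gives a full or clear partial fitted curve of increased nuclear translocation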; note: potency is the fitted concentration of half-maximal effect). The conditions noted are these: U2OS GR-GFP nuclear translocation, laser cytometry, 2 h.
Experiment [8] shares this target. In words: GR-EFC Redistribution (AID 451; calls by dose curve; note: potency is the fitted concentration of half-maximal effect). Particulars: CHO-K1 GR-EFC translocation, beta-gal luminescence, 2 h. The essentials:
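CHO-K1 cells stably expressing nuclear-localized β-gal enzyme acceptor and GR fused C-terminally to the enzyme donor fragment; ligand-driven nuclear translocation restores β-gal by complementation. Compounds titrated up to 46 uM final, 2 h at 37 °C; luminescence read.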

The target of experiment [9] is Mitogen-activated protein kinase 10 (Mus musculus) (UniProt Q61831). In words: JNK3 AlphaScreen Assay (AID 530; active = well fitted curve in either direction with a large enough effect, not every such curve was filed as active;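 note: kinase came from lysate of stimulated human HepG2 cells; % is set by controls: 0 for no effect and ±100 for the full control effect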). Particulars: JNK3 lysate, c-Jun phosphorylation; series mostly up to 57.1 µM. The essentials: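 JNK3 came from HepG2 lysates pre-activated with IL-1beta and TNF-alpha and phosphorylated biotinylated GST-cJun (1-79) at 10 uM ATP, pH 7.6, room temperature. Compounds were titrated. AlphaScreen signal used anti-phospho-cJun (Ser73) antibody.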
On the technique in general: In Alpha technology, singlet oxygen from a donor bead excites a nearby acceptor bead.

Experiment [10] deals with Cytochrome P450 3A4 (Homo sapiens) (UniProt P08684). In words: qHTS Assay for Inhibitors and Substrates of Cytochrome P450 3A4 (AID 884). Note: nearly all actives have a fitted effect of over 50% in size. Note: potency is the fitted concentration of half-maximal effect. Particulars: recombinant CYP3A4, Luciferin-PPXE luminescence; series mostly up to 57.1 µM. The essentials: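 20 nM human CYP3A4 with 25 uM Luciferin-PPXE (at KM) in 200 mM KPO4, preincubated 10 min with compound; NADPH regeneration started a 60 min RT reaction. Luciferin detected by luminescence, normalized to 57 uM ketoconazole as full inhibition.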
Chain of Cytochrome P450 3A4 (Homo sapiens) (P08684 whole entry, looked up): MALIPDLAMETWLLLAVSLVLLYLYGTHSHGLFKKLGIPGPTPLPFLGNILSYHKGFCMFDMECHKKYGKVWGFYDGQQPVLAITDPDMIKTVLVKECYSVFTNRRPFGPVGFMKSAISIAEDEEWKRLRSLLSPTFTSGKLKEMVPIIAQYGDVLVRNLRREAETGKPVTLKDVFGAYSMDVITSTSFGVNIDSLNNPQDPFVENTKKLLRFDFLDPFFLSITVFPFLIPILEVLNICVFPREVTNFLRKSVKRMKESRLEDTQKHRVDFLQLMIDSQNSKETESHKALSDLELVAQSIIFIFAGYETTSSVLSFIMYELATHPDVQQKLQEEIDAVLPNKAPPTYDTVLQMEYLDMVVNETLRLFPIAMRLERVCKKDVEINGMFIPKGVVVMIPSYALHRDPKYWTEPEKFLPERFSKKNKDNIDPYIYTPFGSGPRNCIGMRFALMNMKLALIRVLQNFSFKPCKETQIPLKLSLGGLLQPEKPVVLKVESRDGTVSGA

For experiment [11] the target is unchanged. In words: qHTS Assay for Activators of Cytochrome P450 3A4 (AID 885). Note: nearly all actives have a fitted effect of over 65% in size. Particulars: recombinant CYP3A4, Luciferin-PPXE luminescence, 60 min; series mostly up to 57.1 µM. The essentials: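 Human CYP3A4 (20 nM) with Luciferin-PPXE at 25 uM (its KM) in 200 mM KPO4; 10 min compound preincubation, then NADPH regeneration and 60 min reaction at RT. Luciferin read by luminescence; normalized to 57 uM ketoconazole full inhibition.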

Experiment [12] can be described thus: Confirmation and Secondary Assay for Modulators of Hemoglobin Beta Chain Splicing at IVS2 654 locus (AID 910).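 Note: per-well total GFP intensity by laser scanning cytometry after 2-day treatment; % of control where 0% means no effect.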 Particulars: HeLa EGFP-654 splicing reporter, GFP fluorescence, 48 h; series mostly up to 38.3 µM. The essentials: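 HeLa cells stably carrying EGFP interrupted by mutant beta-globin IVS2-654 intron (CMV-driven) were treated with compound for 2 days at 37C; corrected splicing was scored as total peak GFP intensity per well (488 nm excitation, 500-520 nm emission).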

Experiment [13] can be described thus: Confirmation and Secondary Assay for Modulators of Hemoglobin Beta Chain Splicing at IVS2 705 locus (AID 930).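 Note: HeLa cells stably expressing the EGFP-705 splicing reporter; GFP fluorescence per well restored by corrected splicing of the IVS2-705 intron in EGFP; % of control where 0% means no effect.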 Particulars: HeLa EGFP-705 splicing reporter, GFP fluorescence, 48 h; series mostly up to 38.3 µM. The essentials:
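Assay measures total GFP intensity per well in HeLa EGFP-705 cells after 2 days with compound; mis-splicing normally truncates EGFP, so fluorescence indicates corrected splicing.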

For experiment [14], the target named is Rap guanine nucleotide exchange factor 3 (Homo sapiens) (UniProt O95398). In words: Confirmatory qHTS for antagonist of cAMP-regulated guanine nucleotide exchange factor 3 (EPAC1) (AID 1645880).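 Note: plate controls were DMSO only for no effect and full effect of the ATA control for full effect; nearly all actives have a fitted effect of over 55% in size.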 Particulars: EPAC1 Rap1B-BODIPY-GDP exchange, fluorescence; series mostly up to 115 µM. The essentials: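 Nucleotide exchange uses 100 nM EPAC1, 250 nM RAP1B-BODIPY-GDP and 50 uM GDP, with compounds in a concentration-titration series. After 5 min at room temperature, fluorescence (480 nm ex/540 nm em) is read every 5 min for 30 min. Data are normalized to control ATA and DMSO.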
Chain of Rap guanine nucleotide exchange factor 3 (Homo sapiens) (O95398 whole entry, looked up): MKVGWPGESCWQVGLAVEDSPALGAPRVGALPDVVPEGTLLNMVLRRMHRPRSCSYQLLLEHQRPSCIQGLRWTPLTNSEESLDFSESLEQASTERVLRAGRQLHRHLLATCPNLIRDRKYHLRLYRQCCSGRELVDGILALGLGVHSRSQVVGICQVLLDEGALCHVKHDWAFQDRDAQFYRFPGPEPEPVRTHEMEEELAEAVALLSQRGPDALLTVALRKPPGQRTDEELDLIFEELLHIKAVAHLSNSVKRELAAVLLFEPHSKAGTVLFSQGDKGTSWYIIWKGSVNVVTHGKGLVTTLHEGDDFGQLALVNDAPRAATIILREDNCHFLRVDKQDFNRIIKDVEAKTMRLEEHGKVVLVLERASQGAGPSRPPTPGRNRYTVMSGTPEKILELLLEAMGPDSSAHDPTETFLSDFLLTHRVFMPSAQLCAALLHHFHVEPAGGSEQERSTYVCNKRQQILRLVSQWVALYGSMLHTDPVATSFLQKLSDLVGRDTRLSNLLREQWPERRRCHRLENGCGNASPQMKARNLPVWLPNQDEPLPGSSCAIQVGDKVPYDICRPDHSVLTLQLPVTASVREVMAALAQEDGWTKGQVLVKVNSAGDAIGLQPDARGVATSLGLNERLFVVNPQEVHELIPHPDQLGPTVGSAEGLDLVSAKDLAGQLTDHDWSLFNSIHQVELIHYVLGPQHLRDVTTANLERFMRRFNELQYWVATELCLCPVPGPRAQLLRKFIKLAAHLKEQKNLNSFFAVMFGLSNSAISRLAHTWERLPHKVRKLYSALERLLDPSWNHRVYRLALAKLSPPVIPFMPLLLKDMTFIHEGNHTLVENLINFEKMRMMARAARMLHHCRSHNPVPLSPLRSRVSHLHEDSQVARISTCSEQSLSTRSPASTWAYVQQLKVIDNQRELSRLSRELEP

For experiment [15] the target is unchanged. In words: Confirmatory qHTS for agonist of cAMP-regulated guanine nucleotide exchange factor 3 (EPAC1) (AID 1645881).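 Note: EPAC1 catalysed release of BODIPY-GDP from Rap1B seen as fluorescence loss; 100% = effect of cAMP agonist control; nearly all actives have a fitted effect of over 75% in size.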 The conditions noted are these: EPAC1 Rap1B BODIPY-GDP exchange fluorescence; series mostly up to 154 µM.
Experiment [16] addresses Rap guanine nucleotide exchange factor 4 (Homo sapiens) (UniProt Q8WZA2). In words: Confirmatory qHTS for agonist of cAMP-regulated guanine nucleotide exchange factor 4 (EPAC2) (AID 1645884).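 Note: nucleotide exchange releases bodipy-GDP from Rap1 and this lowers its fluorescence; % is set by controls: 0 for no effect and ±100 for the full control effect; nearly all actives have a fitted effect of over 65% in size.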 Particulars: EPAC2 GEF activity, Rap1B-BODIPY-GDP fluorescence; series mostly up to 154 µM.
Experiment [17] shares this target. In words: Confirmatory qHTS for antagonist of cAMP-regulated guanine nucleotide exchange factor 4 (EPAC2) (AID 1645885). Note: nearly all actives have a fitted effect of over 25% in size. Note: potency is the fitted concentration of half-maximal effect. The conditions noted are these: EPAC2 Rap1B-BODIPY-GDP exchange fluorescence, biochemical; series mostly up to 114 µM.
Experiment [18] addresses 3',5'-cyclic-AMP phosphodiesterase 4B (Homo sapiens) (UniProt Q07343). In words: qHTS Assay for Inhibitors of PDE-IV (AID 607; active = well fitted activation curve with a large enough effect in the main read-out, with a control signal flat, not every such curve was filed as active; note: % of control where 0% means no effect). Particulars: HEK293 ACTOne CNG channel cells, membrane potential fluorescence; series mostly up to 22.9 µM. The essentials:
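HEK293 ACTOne cells with CNG channel (1000/well), endogenous PDE4; membrane potential dye, compounds up to 22.9 uM final. Fluorescence Ex 535/Em 590; RO 20-1724 (100 uM final) as reference.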

In experiment [19] the target is Ubiquitin carboxyl-terminal hydrolase 1 (Homo sapiens) (UniProt O94782). In words: Inhibitors of USP1/UAF1: Pilot qHTS (AID 504865). Note: potency is the fitted concentration of half-maximal effect; nearly all actives have a fitted effect of over 35% in size. Particulars: purified USP1/UAF1, Ub-rhodamine cleavage fluorescence; series mostly up to 54.9 µM. The essentials: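 In 50mM HEPES pH 7.8 containing 0.5mM EDTA, 1mM TCEP, 0.1 mg/ml BSA and 0.01% Tween-20, 1nM USP1/UAF1 is exposed to compound for 15 min, then Ub-Rho (150nM final) is added and fluorescence is read over time.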

[20] abbreviates: measured here: cell count channel max response.
[21] abbreviates: measured here: lipid channel max response.

Chain of Glucocorticoid receptor (Homo sapiens) (P04150 whole entry, looked up): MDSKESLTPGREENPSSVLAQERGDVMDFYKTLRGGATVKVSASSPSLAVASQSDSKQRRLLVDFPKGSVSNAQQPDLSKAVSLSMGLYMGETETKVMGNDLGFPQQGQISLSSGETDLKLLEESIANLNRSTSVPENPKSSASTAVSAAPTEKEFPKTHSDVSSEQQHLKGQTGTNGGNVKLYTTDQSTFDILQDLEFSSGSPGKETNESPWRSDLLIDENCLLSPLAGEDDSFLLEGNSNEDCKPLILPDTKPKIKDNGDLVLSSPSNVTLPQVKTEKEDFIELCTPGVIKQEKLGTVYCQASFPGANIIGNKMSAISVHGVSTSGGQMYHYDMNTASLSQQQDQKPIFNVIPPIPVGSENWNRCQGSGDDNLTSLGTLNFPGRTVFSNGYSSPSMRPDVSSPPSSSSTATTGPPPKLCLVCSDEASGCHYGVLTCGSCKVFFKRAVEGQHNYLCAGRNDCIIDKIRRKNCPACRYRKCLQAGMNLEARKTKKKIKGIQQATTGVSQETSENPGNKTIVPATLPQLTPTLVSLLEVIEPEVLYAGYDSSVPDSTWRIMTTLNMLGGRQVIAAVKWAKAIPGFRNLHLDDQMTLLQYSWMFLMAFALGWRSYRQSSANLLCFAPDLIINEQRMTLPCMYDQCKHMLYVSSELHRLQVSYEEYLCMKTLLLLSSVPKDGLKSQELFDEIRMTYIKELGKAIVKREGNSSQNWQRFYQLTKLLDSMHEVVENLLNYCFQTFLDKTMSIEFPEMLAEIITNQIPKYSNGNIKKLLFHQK
Chain of Cytochrome P450 1A2 (Homo sapiens) (P05177 whole entry, looked up): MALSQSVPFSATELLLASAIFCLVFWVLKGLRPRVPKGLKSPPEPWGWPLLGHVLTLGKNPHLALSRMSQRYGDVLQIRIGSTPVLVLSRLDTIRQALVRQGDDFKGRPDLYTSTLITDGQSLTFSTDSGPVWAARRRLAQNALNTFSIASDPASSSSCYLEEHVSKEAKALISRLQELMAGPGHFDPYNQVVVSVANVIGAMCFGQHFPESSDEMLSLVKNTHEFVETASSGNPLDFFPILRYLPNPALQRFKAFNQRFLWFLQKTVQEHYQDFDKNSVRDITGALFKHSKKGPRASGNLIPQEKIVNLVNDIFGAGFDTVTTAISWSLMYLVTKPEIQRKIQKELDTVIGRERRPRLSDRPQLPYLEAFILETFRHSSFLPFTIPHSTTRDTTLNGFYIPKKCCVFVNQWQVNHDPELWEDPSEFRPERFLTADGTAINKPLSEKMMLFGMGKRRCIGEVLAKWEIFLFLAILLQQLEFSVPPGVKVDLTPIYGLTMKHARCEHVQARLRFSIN
Chain of Rap guanine nucleotide exchange factor 4 (Homo sapiens) (Q8WZA2 whole entry, looked up): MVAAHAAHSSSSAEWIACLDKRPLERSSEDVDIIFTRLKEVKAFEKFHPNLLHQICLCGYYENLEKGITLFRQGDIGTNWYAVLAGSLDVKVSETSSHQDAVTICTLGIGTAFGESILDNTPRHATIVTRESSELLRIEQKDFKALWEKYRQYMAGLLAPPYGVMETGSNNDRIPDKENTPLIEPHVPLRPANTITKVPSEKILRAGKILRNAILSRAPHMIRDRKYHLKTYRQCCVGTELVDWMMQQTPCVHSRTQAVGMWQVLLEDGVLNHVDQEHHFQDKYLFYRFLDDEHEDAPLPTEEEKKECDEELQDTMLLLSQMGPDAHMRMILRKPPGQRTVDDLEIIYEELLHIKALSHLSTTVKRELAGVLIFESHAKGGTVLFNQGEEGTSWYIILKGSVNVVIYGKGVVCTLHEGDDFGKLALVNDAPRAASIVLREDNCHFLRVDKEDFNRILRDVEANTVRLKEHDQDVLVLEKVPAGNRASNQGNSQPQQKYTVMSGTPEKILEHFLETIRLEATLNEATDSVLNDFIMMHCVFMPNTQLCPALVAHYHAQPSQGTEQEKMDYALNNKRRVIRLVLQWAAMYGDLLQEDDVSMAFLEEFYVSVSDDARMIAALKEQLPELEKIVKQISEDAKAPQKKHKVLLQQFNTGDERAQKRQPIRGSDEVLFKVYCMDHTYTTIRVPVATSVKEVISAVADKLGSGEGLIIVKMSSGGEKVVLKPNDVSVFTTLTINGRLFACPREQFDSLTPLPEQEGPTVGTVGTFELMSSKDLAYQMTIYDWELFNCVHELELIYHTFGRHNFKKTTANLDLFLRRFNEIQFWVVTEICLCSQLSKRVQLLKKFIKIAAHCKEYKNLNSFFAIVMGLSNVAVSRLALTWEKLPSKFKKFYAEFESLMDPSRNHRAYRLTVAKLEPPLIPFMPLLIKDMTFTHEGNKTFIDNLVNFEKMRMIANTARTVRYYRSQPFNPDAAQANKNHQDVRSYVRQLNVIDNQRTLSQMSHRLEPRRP
Chain of Lysosomal acid glucosylceramidase (Homo sapiens) (P04062 whole entry, looked up): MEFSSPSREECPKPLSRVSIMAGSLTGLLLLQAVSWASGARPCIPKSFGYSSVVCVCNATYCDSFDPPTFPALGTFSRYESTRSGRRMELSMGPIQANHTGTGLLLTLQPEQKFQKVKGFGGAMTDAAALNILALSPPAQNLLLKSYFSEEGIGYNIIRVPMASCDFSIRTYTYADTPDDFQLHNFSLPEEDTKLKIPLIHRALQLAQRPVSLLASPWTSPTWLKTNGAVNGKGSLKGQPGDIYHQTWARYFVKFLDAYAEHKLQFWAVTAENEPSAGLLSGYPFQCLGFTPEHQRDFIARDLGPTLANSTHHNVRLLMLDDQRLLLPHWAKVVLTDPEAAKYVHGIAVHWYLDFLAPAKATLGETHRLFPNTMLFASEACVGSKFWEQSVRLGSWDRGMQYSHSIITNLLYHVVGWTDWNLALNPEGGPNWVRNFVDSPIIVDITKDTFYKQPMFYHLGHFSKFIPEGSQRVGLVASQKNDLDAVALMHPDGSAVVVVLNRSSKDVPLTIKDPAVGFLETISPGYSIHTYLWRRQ
Chain of 3',5'-cyclic-AMP phosphodiesterase 4B (Homo sapiens) (Q07343 whole entry, looked up): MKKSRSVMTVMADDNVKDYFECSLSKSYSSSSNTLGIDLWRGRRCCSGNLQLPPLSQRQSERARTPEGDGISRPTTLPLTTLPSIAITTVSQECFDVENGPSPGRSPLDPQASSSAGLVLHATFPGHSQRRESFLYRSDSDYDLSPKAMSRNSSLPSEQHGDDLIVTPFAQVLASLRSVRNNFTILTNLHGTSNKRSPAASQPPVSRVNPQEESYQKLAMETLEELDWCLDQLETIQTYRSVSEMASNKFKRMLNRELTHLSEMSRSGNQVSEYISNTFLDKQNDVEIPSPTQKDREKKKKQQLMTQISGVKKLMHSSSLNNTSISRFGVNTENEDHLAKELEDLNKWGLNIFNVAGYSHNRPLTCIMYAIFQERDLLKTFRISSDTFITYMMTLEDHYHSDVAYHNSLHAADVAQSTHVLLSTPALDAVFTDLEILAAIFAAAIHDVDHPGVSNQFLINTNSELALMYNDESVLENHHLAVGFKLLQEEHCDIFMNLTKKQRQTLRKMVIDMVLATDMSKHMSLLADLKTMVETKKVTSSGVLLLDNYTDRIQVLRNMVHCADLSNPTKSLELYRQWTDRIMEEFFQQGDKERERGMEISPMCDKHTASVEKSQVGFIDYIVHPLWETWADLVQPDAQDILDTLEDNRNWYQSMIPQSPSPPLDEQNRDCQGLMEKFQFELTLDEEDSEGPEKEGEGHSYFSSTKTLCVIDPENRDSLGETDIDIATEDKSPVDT

Turning to `Nc1ccc(C(=O)O)c(O)c1` (tested in a mixture with another compound), the activity change, negative = inhibition in experiment [1] was 15.3% (inactive). Besides, the max response in experiment [1] (setting [20]) came out at 6.65%; in experiment [1] (setting [21]) it was 22.7%.
`COc1ccc2[nH]cc(CCNc3ncnc4ccc(-c5ccccc5C#N)cc34)c2c1`: the Potency in [2] is > 11.4 µM (inactive); in experiment [4], 3.98 µM (active); in experiment [7], > 46 µM (inactive); in experiment [8], > 46 µM (inactive); in experiment [10] it was 2 µM (active). The figures for the activity change, negative = inhibition in [3], in [5] and in experiment [1] were -21.6% (inactive), 29.2% (inactive) and 4.54% (inactive), respectively. Further, the activity, negative = inhibition in [6] was -19.5% (inactive). In addition, the Potency entry in experiment [9], in experiment [11], in experiment [12], in experiment [14], in experiment [15] and in experiment [16] was “inactive” throughout. The Potency result in experiment [17] is “inactive”. For the same compound, the compound was called inactive in experiment [13]. Also, the figures for the max response in experiment [1] (setting [20]) and in [1] (setting [21]) were -13.6% and -10.8%, respectively.
As for `C=CCc1ccc(OC(=O)c2ccccc2)c(OC)c1`, in [10], the Potency was 5.01 µM (active). Also, the Potency entry in experiment [11], in [12], in experiment [14], in experiment [15] and in experiment [16] was “inactive” in each case. Further, in experiment [13], the compound was called inactive. For the same compound, the figures for the activity change, negative = inhibition in [1] and in [17] were 6.62% (inactive) and -4.91% [at 12.7 µM] (inactive), respectively. The max response in experiment [1] (setting [20]) was 5.85%; in experiment [1] (setting [21]), 15.6%.
As for `CC(C)CN1CCCC2(CCN(C(=O)c3ccco3)CC2)C1`, the activity change, negative = inhibition in experiment [3] is -0.809% (inactive). For the same compound, the activity, negative = inhibition in [6] is 2.64% (inactive). The Potency in experiment [8] is > 46 µM (inactive). Moreover, the Potency entry in experiment [9], in experiment [18] and in experiment [11] was “inactive” in each case.
As to `Cc1cc(C)c(S(=O)(=O)Nc2ccccc2C(F)(F)F)c(C)c1`, the Potency in [4] was 31.6 µM (active); in experiment [7], > 46 µM (inactive); in experiment [8] it was > 46 µM (inactive); in experiment [10], 2.51 µM (active). Also, the Potency result in [11] was “inactive”.
Consider `CCCCCC/C=C\CCCCCCCc1cccc(O)c1C(=O)O`, for which the Potency entry in [10] was “inactive”. Also, in experiment [13], the call was inactive. For the same compound, in experiment [1], the activity change, negative = inhibition was 8.36% (inactive). Moreover, the max response in experiment [1] (setting [20]) worked out at 7.08%; in experiment [1] (setting [21]), 17.7%. The Potency in [19] was 79.4 µM (active).
In the case of `CN(Cc1ccco1)c1ncnc2ccc(-c3ccc4c(c3)OCO4)cc12`, the Potency is > 11.4 µM (inactive) in [2]; 0.501 µM (active) in experiment [4]; > 46 µM (inactive) in experiment [7]; > 46 µM (inactive) in [8]; 2.51 µM (active) in [10]; 13.9 µM (active) and inactive in experiment [17]. Also, the activity, negative = inhibition in [6] is -7.17% (inactive). The Potency result in experiment [9], in [11], in [12], in experiment [14], in [15] and in experiment [16] was “inactive” throughout. Also, in experiment [13], the result was inactive. In addition, the activity change, negative = inhibition in [1] was 2.26% (inactive). Also, the values for the max response in [1] (setting [20]) and in experiment [1] (setting [21]) were -9.61% and -5.56%, respectively.
